Values joined by “and” are separate entries in the source; they are usually repeats but may differ in a detail not shown here. Equal values may be shown once. Records with an inconclusive call do not appear. Active and inactive are the calls of the source. Unless noted, the call rests on the fitted dose curve; in most records, active means well fitted curve in the direction sought with a large enough effect; inconclusive means small, poorly fitted or top-dose-only effect, or another doubt; inactive means no such curve, though single readings can be large; an effect the other way counts as inactive or inconclusive.
Tests used:
[1] = Cell Viability - BJ (AID 421; calls by dose curve;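 further: potency means the concentration at half of the fitted maximal effect; cells exposed to compound for 40 hours at 37 °C before readout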); conditions: BJ fibroblast viability, qHTS
Method in brief: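 Luminescent ATP signal (CellTiter-Glo, 20 min at room temperature) served as the read-out of viable BJ cells after 40 hours of compound treatment. Responses were scaled between DMSO and 100 uM tamoxifen, and AC50 values were obtained by Hill modeling.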

[2] = Cell Viability - HepG2 (AID 433; calls by dose curve;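 further: potency means the concentration at half of the fitted maximal effect; potency for ATP loss meaning cytotoxicity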); conditions: qHTS
Method in brief: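 HepG2 hepatocellular carcinoma cells (1500/well) were treated with compounds for 40 h at 37 °C in complete medium; intracellular ATP was read by CellTiter-Glo luminescence. Data were normalized to DMSO and 100 uM tamoxifen, and AC50 came from Hill fits.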

[3] = Cell Viability - MRC5 (AID 434; calls by dose curve;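 further: potency means the concentration at half of the fitted maximal effect; potency reflects cytotoxicity seen as loss of intracellular ATP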); conditions: MRC5 lung fibroblast viability, qHTS
Method in brief: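 qHTS cytotoxicity in human lung fibroblast MRC5 cells; 40 hr treatment, 37 °C; cellular ATP by luciferase luminescence; DMSO = 0%, 100 uM tamoxifen = 100% inhibition; Hill-fit AC50.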

[4] = Cell Viability - SK-N-SH (AID 435; calls by dose curve;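 further: potency means the concentration at half of the fitted maximal effect; compound exposure lasted 40 h at 37 °C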); conditions: SK-N-SH neuroblastoma cell viability qHTS
Method in brief: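 SK-N-SH human neuroblastoma cells (1500/well) were exposed to compounds in complete medium for 40 h at 37 °C, and intracellular ATP was then measured by CellTiter-Glo luminescence. AC50 was taken from Hill fits, normalized to DMSO and 100 uM tamoxifen.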

[5] = target: Mitogen-activated protein kinase 10 (Mus musculus) (UniProt Q61831); test: JNK3 AlphaScreen Assay (AID 530; active means well fitted curve in either direction with a large enough effect, not every such curve was filed as active;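 further: kinase came from lysate of stimulated human HepG2 cells; signal reports phosphorylation of biotinylated GST-cJun 1-79 at Ser73 with 10 µM ATP; on the % scale 0 is the no-effect control and ±100 the full control effect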); conditions: JNK3 lysate, c-Jun phosphorylation; series mostly up to 57.1 µM
Method in brief: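 Compound titrations were preincubated 15 minutes at room temperature with substrate, antibody and pre-activated JNK3-containing HepG2 lysate. Reactions were started with 10 uM ATP and stopped with EDTA-containing bead buffer for AlphaScreen detection.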

[6] = Cell Viability - N2a (AID 540); conditions: N2a mouse neuroblastoma cell viability; at 92.2 µM (top of the series);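 further: plate controls were DMSO alone for no effect and tamoxifen control for full effect; nearly all actives have a fitted effect of over 45% in size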
Method in brief: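 Luminescent ATP signal (CellTiter-Glo, 20 min at room temperature) served as the viability read-out after N2a cells were treated with compounds for 40 hours at 37 °C. Concentration-response data were fitted to the Hill equation for AC50.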

[7] = Cell Viability - HUV-EC-C (AID 542); conditions: HUV-EC-C endothelial cell viability, qHTS; series mostly up to 92.2 µM; further: on the % scale 0 is the no-effect control and ±100 the full control effect; nearly all actives have a fitted effect of over 35% in size
Method in brief: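 qHTS cytotoxicity: HUV-EC-C, 1000 cells/well, 5 hr settle, compound 40 hr 37 °C, CellTiter-Glo, luminescence. AC50 via Hill equation.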

[8] = Cell Viability - SH-SY5Y (AID 544); conditions: SH-SY5Y neuroblastoma cell viability; viability change, negative = cytotoxic: at 92.2 µM (top of the series); further: nearly all actives have a fitted effect of over 55% in size
Method in brief: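 Luminescent ATP read-out (CellTiter-Glo) measures loss of viable SH-SY5Y neuroblastoma cells after 40 hr compound exposure at 37 °C. AC50 values derive from standard Hill modelling of qHTS concentration-response data.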

[9] = Cell Viability - Renal Proximal Tubule (AID 545); conditions: renal proximal tubule cells viability, at 91.7 µM (top of the series); further: nearly all actives have a fitted effect of over 40% in size
Method in brief: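 Primary rat renal proximal tubule cells (1000/well) were treated with compounds for 40 hr at 37 °C in complete medium. Intracellular ATP was measured by CellTiter-Glo luminescence, and AC50 values came from Hill-equation fits of concentration-response data.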

[10] = Cell Viability - Mesenchymal (AID 546); conditions: mesenchymal cells viability, qHTS; series mostly up to 91.7 µM;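 further: cells exposed to compound for 40 hours before reading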
Method in brief: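 AC50 values reflect the drop in intracellular ATP in a human kidney mesenchymal line derived from normal glomeruli. Treatment lasts 40 hr at 37 °C in complete medium, and the signal comes from CellTiter-Glo luminescence.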

[11] = Cellular Toxicity (caspase-3) Jurkat (AID 655); conditions: Jurkat caspase-3 activation, luminescence, DMSO = 0%, tamoxifen = 100%; at 92.2 µM (top of the series);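 further: cells exposed to compound for 16 h at 37 °C before reading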
Method in brief: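 Jurkat cells (5000/well) in complete medium were treated with compounds for 16 hr at 37 °C, then Caspase-Glo 3/7 luminescence was read after 20 min at room temperature. Data normalized to DMSO (basal) and 100 uM tamoxifen (100%); AC50 from Hill fit.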

[12] = Cellular Toxicity (caspase-3) SHSY5Y (AID 657); conditions: SH-SY5Y caspase-3 activation, DMSO zero, 10 µM staurosporine = 100%; series mostly up to 91.7 µM;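 further: cells exposed to compound for 16 hours at 37 °C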
Method in brief: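 SH-SY5Y human neuroblastoma cells (1500/well) were treated with compounds for 16 h at 37 °C, then Caspase-Glo 3/7 luminescence was read after 1 h at room temperature. Data normalized to DMSO and 10 uM staurosporine; AC50 from Hill fits.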

[13] = Cellular Toxicity (caspase-3) BJ (AID 658); conditions: BJ fibroblasts, luminescence, normalized: DMSO 0%, staurosporine 100%; series mostly up to 91.7 µM;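 further: cells exposed to compound for 16 hours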
Method in brief: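 Readout: Caspase-Glo 3/7 luminescence increase in BJ cells after 16 hr treatment at 37 °C. Staurosporine and tamoxifen served as positive controls; AC50 values came from Hill modelling of data normalized to DMSO and 10 uM staurosporine.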

[14] = Cellular Toxicity (caspase-3) MRC-5 (AID 659); conditions: MRC-5 cells, luminescence, normalized: DMSO 0%, 10 µM staurosporine 100%; series mostly up to 91.7 µM
Method in brief: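 Concentration-dependent caspase 3/7 activation is measured in human normal lung fibroblasts (MRC-5) following 16-hour treatment. AC50 values come from standard Hill-equation modeling of luminescence normalized to DMSO and 10 uM staurosporine.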

[15] = Cellular Toxicity (caspase-3) Mesangial (AID 660); conditions: mesangial cells, normalized: DMSO 0%, 100 µM tamoxifen 100%; series mostly up to 91.7 µM;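 further: combined caspase 3 and 7 activity read by Caspase-Glo luminescence; cells exposed to compound for 16 h before the caspase read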
Method in brief: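 Mesangial cells, 1000/well, 5 h settle at 37 °C; compound 16 h, 37 °C; Caspase-Glo 3/7 reagent 20 min RT; luminescence. Norm.: DMSO = 0%, tamoxifen 100 uM = 100%. AC50, Hill fit.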

[16] = Cellular Toxicity (caspase-3) SK-N-SH (AID 661); conditions: SK-N-SH caspase-3 activation, qHTS, DMSO as zero, staurosporine as full; series mostly up to 91.7 µM;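 further: cells exposed to compound for 16 hours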
Method in brief: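 Human neuroblastoma SK-N-SH, 1500 cells/well, 5 hr pre-incubation, then compound 16 hr, 37 °C. Caspase-Glo 3/7 reagent, 1 hr RT, luminescence. Norm. to DMSO/10 uM staurosporine; Hill-fit AC50.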

[17] = Cellular Toxicity (caspase-3) Renal Proximal Tubule (AID 667); conditions: renal proximal tubule cells, at 91.7 µM (top of the series);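 further: cells exposed to compound for 16 hours at 37 °C before detection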
Method in brief: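 Primary rat proximal tubule cells, 1000/well, 5 h plating at 37 °C, then compound 16 h at 37 °C. Caspase-Glo 3/7 reagent, 1 h RT, luminescence. Normalized to DMSO (basal) and 10 uM staurosporine (100%); Hill-fit AC50.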

[18] = qHTS Assay for Identification of Small Molecule Inducers of Hypoxia Response (AID 2120; active means well fitted curve in the direction sought with a large enough effect in the signal ratio, with a control signal flat, not every such curve was filed as active; the % refers to the signal ratio; further: 0% is about no effect); conditions: hypoxia response reporter cells, beta-lactamase ratio readout; series mostly up to 104 µM
Method in brief: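 ME-180 HRE-bla cells plated in Opti-MEM/0.5% dialyzed FBS, rested 4-5 h, then dosed with compound titrations by pin tool. After 17 h at 37 degrees C, CCF4 dye loaded 2.5 h at RT; 460/530 nm ratio gave %Activity and AC50.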

[19] = qHTS assay for small molecule disruptors of the mitochondrial membrane potential - 5 hr assay (AID 651755; calls by dose curve; further: on the % scale 0 is the no-effect control and ±100 the full control effect; nearly all actives have a fitted effect of over 40% in size); conditions: JC-1-type ratio dye; series mostly up to 92.2 µM
Method in brief: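 HepG2, 2,000 cells/well, overnight attach; cpd or DMSO 5 hr, 37C/5% CO2; Mito-MPS 30 min 37C; fluor 490/535 + 540/590 nm.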

[20] = target: Peroxisome proliferator-activated receptor alpha (Homo sapiens) (UniProt Q07869); test: qHTS assay for small molecule agonists of the peroxisome proliferator-activated receptor alpha (PPARalpha) signaling pathway (AID 651778); conditions: PathHunter PPARalpha complementation, chemiluminescence, 6 h; active compounds read high; further: % of control where 0% means no effect
Method in brief: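 Chemiluminescence from complemented enzyme reported PPARalpha activation in cells after 6 hr of compound treatment at 37 C. The detection reagent was incubated for 60 min at room temperature, and compounds were scored as agonists.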

[21] = primary cells of rat origin unless noted
[22] = primary cells freshly taken from rat, solvent-only wells 0%, staurosporine 100% unless noted

Peroxisome proliferator-activated receptor alpha (Homo sapiens), sequence (Q07869 whole entry, looked up): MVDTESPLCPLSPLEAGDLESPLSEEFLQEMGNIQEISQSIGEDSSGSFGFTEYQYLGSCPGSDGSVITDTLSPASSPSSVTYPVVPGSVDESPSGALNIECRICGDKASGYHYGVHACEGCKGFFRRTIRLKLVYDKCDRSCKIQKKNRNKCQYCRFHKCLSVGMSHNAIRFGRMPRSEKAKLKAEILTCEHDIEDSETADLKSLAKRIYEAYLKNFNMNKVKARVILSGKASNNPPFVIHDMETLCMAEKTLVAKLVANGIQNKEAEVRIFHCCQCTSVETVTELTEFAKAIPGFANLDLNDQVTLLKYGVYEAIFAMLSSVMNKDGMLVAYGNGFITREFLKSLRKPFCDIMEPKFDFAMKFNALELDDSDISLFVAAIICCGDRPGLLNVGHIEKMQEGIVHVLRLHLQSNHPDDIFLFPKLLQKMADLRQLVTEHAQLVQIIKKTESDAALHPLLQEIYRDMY

c1ccc(-c2ccccc2)cc1
inactive: Potency [1] > 92 µM | Potency [2] > 92 µM | Potency [3] > 92 µM | Potency [4] > 92 µM | outcome [5] | activity change, negative = cytotoxicity [6] -4.83% | Potency [7] | Potency [8] | activity change, negative = cytotoxicity [9, 21] 1.72% | outcome [10] | caspase-3 activation [11] 0.52% | outcome [12] | outcome [13] | outcome [14] | outcome [15] | outcome [16] | caspase-3 activation [17, 22] -8.06% | outcome [18] | Potency [19] | max response [20] -2.7% and -1.05%

CCN(CC)c1ccccc1
inactive: Potency [1] > 92 µM | Potency [2] > 92 µM | Potency [3] > 92 µM | Potency [4] > 92 µM | outcome [5] | activity change, negative = cytotoxicity [6] 3.96% | Potency [7] | Potency [8] | activity change, negative = cytotoxicity [9, 21] -4.65% | outcome [10] | caspase-3 activation [11] -0.552% | outcome [12] | outcome [13] | outcome [14] | outcome [15] | outcome [16] | caspase-3 activation [17, 22] 2.98% | outcome [18] | Potency [19] | max response [20] -1.88%

C[C@]12CC[C@H]3[C@@H](CCC4=CC(=O)CC[C@@]43C)[C@@H]1CC[C@@H]2O
inactive: Potency [1] > 92 µM | Potency [2] > 92 µM | Potency [3] > 92 µM | Potency [4] > 92 µM | activity change, negative = cytotoxicity [6] -5.73% | Potency [7] | Potency [8] | activity change, negative = cytotoxicity [9, 21] -15.1% [at 91.7 µM] | outcome [10] | caspase-3 activation [11] 4.38% | outcome [12] | outcome [13] | outcome [14] | outcome [15] | outcome [16] | caspase-3 activation [17, 22] -4.12% [at 91.7 µM] | outcome [18] | Potency [19] | max response [20] -2.99%

COC1=CC(=O)O[C@@H](/C=C/c2ccc3c(c2)OCO3)C1
inactive: Potency [1] > 92 µM | Potency [2] > 92 µM | Potency [3] > 92 µM | Potency [4] > 92 µM | outcome [5] | activity change, negative = cytotoxicity [6] -10.4% | Potency [7] | Potency [8] | activity change, negative = cytotoxicity [9, 21] -14.1% | outcome [10] | caspase-3 activation [11] -10% | outcome [12] | outcome [13] | outcome [14] | outcome [15] | outcome [16] | caspase-3 activation [17, 22] -22.8% | outcome [18] | Potency [19] | max response [20] -0.53%

Cc1ccccc1N
inactive: Potency [1] > 92 µM | Potency [2] > 92 µM | Potency [3] > 92 µM | Potency [4] > 92 µM | outcome [5] | activity change, negative = cytotoxicity [6] -19.6% and 1.37% | Potency [7] | Potency [8] | activity change, negative = cytotoxicity [9] -0.93% | activity change, negative = cytotoxicity ([9]; primary cells of rat origin) -4.73% | outcome [10] | caspase-3 activation [11] 11.5% and 2.29% | outcome [12] | outcome [13] | outcome [14] | outcome [15] | outcome [16] | caspase-3 activation [17] -5.94% | caspase-3 activation ([17]; primary cells freshly taken from rat, solvent-only wells 0%, staurosporine 100%) 22.1% | outcome [18] | Potency [19] | max response [20] -4.65% and -3.69%
